TDP1 cell CPT: qHTS for Inhibitors of human tyrosyl-DNA phosphodiesterase 1 (TDP1): qHTS in cells in presence of CPT; chicken DT40 Tdp1-/-;hTDP1 cells + 20 nM CPT, ATP luminescence, 48 h; AID 686979, 2013; Potency, µM (series often up to 46.2 µM), without a hit: at the top dose activity change, negative = growth inhibition, hits mostly inhibitors; 420,000 compounds, 12% hits; further: potency means the concentration at half of the fitted maximal effect; nearly all actives have a fitted effect of over 55% in size
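Chicken DT40 Tdp1-/- cells complemented with human TDP1, 400 cells/well, exposed to compounds plus 20 nM camptothecin for at least 48 h at 37 C; viability read as ATP content by CellTiter-Glo luminescence.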
IL-1B inflam inh: qHTS for Inhibitors of Inflammasome Signaling: IL-1-beta AlphaLISA Primary Screen; THP-1 LPS/ATP IL-1B secretion, AlphaLISA, 16 h; active compounds read low; activity change, % at 57.5 µM; 360,000 compounds, 4.7% hits; in the data active means activity change below about -50%; inconclusive means mostly about -30% to -49%
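THP-1 cells pretreated 1 hr with compounds (up to 57.5 uM final), then stimulated with LPS (250 ng/mL final) plus ATP (1.25 mM final); secreted IL-1B measured by AlphaLISA after 16 hr, decreased signal indicating inhibition.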
HT1080 IDH1KD tx: qHTS for induction of synthetic lethality in tumor cells producing 2HG: qHTS for the HT-1080-IDH1KD cell line; HT-1080 IDH1 knockdown viability, ATP luminescence, 48 h; Potency, µM (doses to about 46.1 µM), without a hit: top-dose activity, negative = toxicity, hits mostly cytotoxic; 360,000 compounds, 2% hits;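 further: potency means the concentration at half of the fitted maximal effect; 0% = DMSO wells and -100% = cell-free medium wells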
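Viability of IDH1-knockdown HT-1080 fibrosarcoma cells was assessed by CellTiter-Glo after 48 h at 37 °C with titrated compound; concentration-effect curves were classified by fit quality and response size.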
HT1080NT lethal: qHTS for induction of synthetic lethality in tumor cells producing 2HG: qHTS for the HT-1080-NT fibrosarcoma cell line; HT-1080-NT fibrosarcoma viability, CellTiter-Glo ATP luminescence, 48 h; AID 686970, 2013; 360,000 compounds, 1.6% hits; Potency, µM (series often up to 46.1 µM), for inactives: at the top dose activity, negative = less viability, actives largely listed as cytotoxic;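 further: NT is the 2HG producing partner of a matched IDH1 knockdown line; potency means the concentration at half of the fitted maximal effect; 0% = DMSO-treated cells and -100% = media-only wells without cells; nearly all actives have a fitted effect of over 55% in size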
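Compounds were tested in concentration-response format on HT-1080-NT cells for 48 hours at 37 degrees C. Cell viability came from CellTiter-Glo luminescence; curves were classified by r2, response magnitude and activity.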
DT40 TDP1 no CPT: qHTS for Inhibitors of human tyrosyl-DNA phosphodiesterase 1 (TDP1): qHTS in cells in absence of CPT | DT40 Tdp1-/- hTDP1 cells, no CPT, ATP luminescence, 48 h | Potency, µM (doses to about 46.2 µM), for the others: at the highest dose activity change, negative = growth inhibition, usual class: inhibitors | 420,000 compounds, 15% hits; further: potency means the concentration at half of the fitted maximal effect; nearly all actives have a fitted effect of over 55% in size
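Cells were dispensed at 400 per well, compounds added by pin tool, plates incubated ≥48 hr at 37 °C, then CellTiter-Glo added for 30 min at room temperature before luminescence reading. Line: DT40 Tdp1-/- complemented with hTDP1; camptothecin omitted.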
* = called active by the depositor; [ ] = dose if it differs, or a comment. Hits are enriched below; roughly 19% of the tested compounds scored in any of these assays. Unless noted, the call rests on the fitted dose curve; in most records, active means well fitted curve in the direction sought with a large enough effect; inconclusive means small, poorly fitted or top-dose-only effect, or another doubt; inactive means no such curve, though single readings can be large; an effect the other way counts as inactive or inconclusive. Unless noted, on the % scale 0 is the no-effect control and ±100 the full control effect.

What do the screens show for `CC(C)CN(CCCNC(=O)c1cn(C)c2ccc(S(=O)(=O)N(C)C3CCCCC3)cc2c1=O)CC(C)C`?
TDP1 cell CPT: 8%; DT40 TDP1 no CPT: 0%

Results for O=C(NC1CCCCC1)C(c1cccnc1)N(C(=O)c1csnn1)c1ccccc1F (centres undefined) ?
TDP1 cell CPT: 16%; IL-1B inflam inh: 37; HT1080 IDH1KD tx: -10%; HT1080NT lethal: 4%; DT40 TDP1 no CPT: -1%

What do the screens show for `Cc1nn2c(=O)cc(COC(=O)c3ccccc3NC(=O)C(C)C)nc2s1`?
TDP1 cell CPT: inconclusive; DT40 TDP1 no CPT: 12µM*

What do the screens show for `Cc1ccc(Cc2c(C(C)(C)C)nc3ccc(Br)cn23)cc1`?
TDP1 cell CPT: inconclusive; IL-1B inflam inh: 7; HT1080 IDH1KD tx: -13%; HT1080NT lethal: -1%; DT40 TDP1 no CPT: inconclusive

What do the screens show for `O=C(Cc1c(F)cccc1Cl)Nc1ccccc1N1CCCCC1`?
TDP1 cell CPT: 16µM*; IL-1B inflam inh: 15; HT1080 IDH1KD tx: -5%; HT1080NT lethal: -11%; DT40 TDP1 no CPT: inconclusive

How did O=C(O)Cn1nc(-c2ccc(F)cc2)oc1=O do in these assays?
TDP1 cell CPT: 16µM*; IL-1B inflam inh: 4; HT1080 IDH1KD tx: 8%; HT1080NT lethal: 16%; DT40 TDP1 no CPT: inconclusive

What do the screens show for `Cc1cc(-c2nc3ncccc3o2)ccc1NC(=O)c1ccc([N+](=O)[O-])o1`?
TDP1 cell CPT: -4%; IL-1B inflam inh: -1; HT1080 IDH1KD tx: 9%; HT1080NT lethal: 5%; DT40 TDP1 no CPT: 2%

Results for C[C@H]1CN([C@@H](C)CO)S(=O)(=O)c2ccc(Br)cc2O[C@@H]1CN(C)Cc1ccccc1 ?
TDP1 cell CPT: inconclusive; IL-1B inflam inh: 0; HT1080 IDH1KD tx: -10%; HT1080NT lethal: -19%; DT40 TDP1 no CPT: 21µM*

How did CCOC(=O)C1CCCN(C(=O)c2cnn(-c3ncc4c(n3)-c3ccccc3CC4)c2C)C1 (centres undefined) do in these assays?
TDP1 cell CPT: 2%[9.04 µM]; DT40 TDP1 no CPT: -6%

Results for Cc1cc(C(=O)OCC(=O)Nc2cccnc2Cl)c2ccccc2n1 ?
TDP1 cell CPT: 5%; IL-1B inflam inh: 38; HT1080 IDH1KD tx: 5%; HT1080NT lethal: 2%; DT40 TDP1 no CPT: -18%

How did O=[N+]([O-])c1ccc(N/N=C/c2cccc(O)c2O)c(S(=O)(=O)N2CCOCC2)c1 do in these assays?
TDP1 cell CPT: 10µM*; IL-1B inflam inh: 27; HT1080 IDH1KD tx: -8%; HT1080NT lethal: -13%; DT40 TDP1 no CPT: 13µM*

What do the screens show for `COc1c(F)c(F)c(C(=O)Nc2ccc(N3CCN(Cc4ccccc4)CC3)cc2)c(F)c1F`?
TDP1 cell CPT: 16µM*; IL-1B inflam inh: -9; HT1080 IDH1KD tx: inconclusive; HT1080NT lethal: inconclusive; DT40 TDP1 no CPT: 11µM*

Results for COc1cccc(NC(=O)/C(C#N)=C/c2c(C)n(Cc3ccc(Cl)cc3)c3ccccc23)c1 ?
TDP1 cell CPT: -23%; DT40 TDP1 no CPT: inconclusive

How did O=C(Nc1ccc(-c2cccc(F)c2)cc1)C1CCCN(Cc2ccccn2)C1 (centres undefined) do in these assays?
TDP1 cell CPT: 21µM*; IL-1B inflam inh: inconclusive; HT1080 IDH1KD tx: -25%; HT1080NT lethal: -3%; DT40 TDP1 no CPT: 23µM*

What do the screens show for `COc1ccc(OC)c(NC(=O)COC(=O)c2ccc(S(=O)(=O)N3CCCCC3)cc2)c1`?
TDP1 cell CPT: -15%; IL-1B inflam inh: -2; HT1080 IDH1KD tx: 4%; HT1080NT lethal: 5%; DT40 TDP1 no CPT: inconclusive

How did CCOC(=O)c1c(-c2ccc(C)o2)csc1NC(=O)CN1CCN(CC)CC1 do in these assays?
TDP1 cell CPT: inconclusive; IL-1B inflam inh: -18; HT1080 IDH1KD tx: inconclusive; HT1080NT lethal: inconclusive; DT40 TDP1 no CPT: 29µM*

Results for COC[C@H]1CCCN1c1ccc2c(c1)O[C@@H](COCc1ccccc1)CN([C@H](C)c1ccccc1)S2(=O)=O ?
TDP1 cell CPT: 9.2µM*; IL-1B inflam inh: -9; HT1080 IDH1KD tx: -4%; HT1080NT lethal: -7%; DT40 TDP1 no CPT: 13µM*

What do the screens show for `COC(=O)c1cc(S(=O)(=O)Nc2cc(OC)cc(OC)c2)c[nH]1`?
TDP1 cell CPT: inconclusive; IL-1B inflam inh: 0; HT1080 IDH1KD tx: -11%; HT1080NT lethal: -5%; DT40 TDP1 no CPT: -17%

What do the screens show for `COc1ccc(N(CC(=O)Nc2ccccc2C(=O)N2CCCC2)S(=O)(=O)c2ccccc2)cc1`?
TDP1 cell CPT: 21µM*; IL-1B inflam inh: 0; HT1080 IDH1KD tx: -10%; HT1080NT lethal: -3%; DT40 TDP1 no CPT: 16µM*

Results for Cc1ccc(OCCOc2ccc(Br)cc2)c([N+](=O)[O-])n1 ?
TDP1 cell CPT: -15%; IL-1B inflam inh: -58*; HT1080 IDH1KD tx: -21%; HT1080NT lethal: -11%; DT40 TDP1 no CPT: -14%

What do the screens show for `COc1cccc(C2CC(c3cccs3)=NN2C(=O)CSC2=NN3CCCC(=O)N=C3S2)c1OC` (centres undefined)?
TDP1 cell CPT: inconclusive; IL-1B inflam inh: 4; HT1080 IDH1KD tx: -5%; HT1080NT lethal: 0%; DT40 TDP1 no CPT: inconclusive

How did Cc1c(Cl)cccc1NC(=S)/C(=C(\[O-])c1ccc(Cl)s1)[n+]1ccccc1 do in these assays?
TDP1 cell CPT: -22%; IL-1B inflam inh: -70*; HT1080 IDH1KD tx: -11%; HT1080NT lethal: -18%; DT40 TDP1 no CPT: -23%

Results for C=CC[C@@H](Cc1ccc(F)cc1)C(=O)OC[C@@H]1CCCN1C(=O)[C@@H](CC=C)CC(=O)N[C@@H](CO)Cc1ccccc1 ?
TDP1 cell CPT: inconclusive; IL-1B inflam inh: -10; HT1080 IDH1KD tx: -1%; HT1080NT lethal: -2%; DT40 TDP1 no CPT: 18µM*

How did CNS(=O)(=O)c1cn(CC(=O)Nc2ccc(F)cc2F)cc1S(=O)(=O)NC do in these assays?
TDP1 cell CPT: -12%; DT40 TDP1 no CPT: -11%

Bioassay records as filed in PubChem BioAssay.
